Assay outcomes from PubChem.
Most compounds without a hit are left out; they make up all but 21% or so of the library.
Shiga toxin inh: blocks Shiga toxin action in Vero cells. Vero cells, Shiga toxin protein synthesis inhibition reporter. inhibition, % at 38.7 µM. 290,000 tested, 9.2% active; in the data active = inhibition mostly above about 28%, no sharp cut-off; inactive = mostly below about 43%; also: 0% is about no effect
SARS PLP yeast: inhibitors of SARS-CoV papain-like protease in yeast. S. cerevisiae expressing SARS-CoV PLpro, growth rescue. Potency, µM (top dose mostly 32.9 µM), for the others: top-dose activity, positive = growth rescue, most hits filed as activators. 330,000 tested, 0.19% active. AID 485353; also: potency is read from the fitted curve at half-maximal effect; 0% is about no effect; nearly all actives have a fitted effect of over 55% in size
NS1 inh: blocks influenza NS1 protein function; Potency, µM (top dose mostly 46.1 µM), for the others: top-dose activity, positive = more growth; 270,000 tested, 0.4% active; AID 2326; also: potency is read from the fitted curve at half-maximal effect; actives are rising curves; nearly all actives have a fitted effect of over 50% in size
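OD600 was taken as the measure of yeast growth restored by compound in an NS1-expressing S. cerevisiae strain. Cells had been washed out of glucose medium and diluted 1:100 into galactose -URA medium, pH 6.0.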
Pf growth 48h: inhibits P. falciparum growth in the first generation, 48 h; 310,000 tested, 5.9% active; Potency, µM (top dose mostly 28.7 µM), for the others: top-dose activity change, negative = inhibition, usual class: inhibitors; P. falciparum luciferase growth in erythrocytes, 48 h; active = well fitted inhibition curve with a large enough effect; inconclusive = small, poorly fitted or top-dose-only effect, or another doubt; inactive = no such curve, though single readings can be large or run the other way; also: potency is read from the fitted curve at half-maximal effect; % is scaled to controls: 0 for no effect and ±100 for the full control effect
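First compound was added to culture medium, then infected red cells at 0.1% parasitemia and 2% hematocrit (final). After incubation at 37 C under 5% CO2, luciferase detection reagent was dispensed and light output recorded.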
Cycloheximide cs: counter-screen for Shiga toxin inhibitors: cycloheximide protein synthesis inhibition. cell reporter, cycloheximide protein synthesis inhibition counterscreen. max response, %. 300,000 tested, 12% active. AID 2314; in the data active = max response mostly above about 13%, no sharp cut-off; inactive = mostly below about 14%; also: read at 38.3 µM for the half of the compounds with a filed dose; 0% is about no effect
Pf growth 96h: P. falciparum growth inhibition at 96 hour, primary screen for plastid delayed-death inhibitors; P. falciparum luciferase reporter growth, 96 h; Potency, µM (titrated, usually from 28.7 µM), inactives show top-dose activity change, negative = inhibition, hits mostly inhibitors; 320,000 tested, 6.9% active; AID 504834; active = well fitted inhibition curve with a large enough effect; inconclusive = small, poorly fitted or top-dose-only effect, or another doubt; inactive = no such curve, though single readings can be large or run the other way; also: potency is read from the fitted curve at half-maximal effect; % is scaled to controls: 0 for no effect and ±100 for the full control effect
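Plates of compound plus infected erythrocytes (2% hematocrit, 0.05% parasitemia final) incubate 96 hours, 37 C, 5% CO2. Detection reagent added; reduced luminescence from the parasites' luciferase reporter flags inhibition.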
The depositor's hits bear a star; ? = inconclusive; / = not tested or not shown; + = active, no number; [ ] = dose if it differs, or a comment. Unless noted, calls follow the shape of the full dose curve.

SMILES	Shiga toxin inh	SARS PLP yeast	NS1 inh	Pf growth 48h	Cycloheximide cs	Pf growth 96h
Cc1c(Cc2ccccc2)sc(NC(=O)C(C)(C)C)c1C(N)=O	18.7	-5.6%	-67.3%	?	5.5	3.1%
Cc1c(C(=O)NCCc2ccc3c(c2)OCCO3)oc2ccccc12	6.6	-11.2%	-1.9%	/	1.2	2.4%
O=C(NC(=S)Nc1ccc(O)cc1)C1CCCC1	/	1.3%	/	93.8%	/	70.7%
COc1ccc(C2CC(c3ccccc3)=NN2S(=O)(=O)c2ccccc2)c(OC)c1 (stereo not given)	12.4	10.3%	7.1%	?	-4.2	0.0%
CN(C)C(=O)Oc1cccc(OCc2n(C)c3ccccc3[n+]2C)c1	-2.1	7.4%	-4.9%	?	-4.5	2.94µM*
O=C(Nc1cccnc1)c1cc(-c2ccc(Cl)cc2Cl)on1	62.6*	-4.8%	-1.6%	164.1%	28.1*	33.6%
O=C(Nc1ccc(Br)cc1)N1C[C@H]2C[C@@H](C1)c1cccc(=O)n1C2	-7.6	?	2.6%	-9.7%	-2.0	?
O=C(NC(=S)NC(=O)c1ccccc1F)c1ccccc1F	73.3*	-55.9%	-0.2%	45.0%	40.1*	2.6%
CCOc1ccc(OCC(O)CNC2CCN(Cc3ccccc3)CC2)cc1 (stereo not given)	-32.5	2.6%	-2.3%	2.62µM*	-1.1	2.33µM*
Cc1ccc(S(=O)(=O)N2CC3CCCC2C3)cc1 (stereo not given)	1.1	-1.7%	-0.7%	1.65µM*	-1.0	-33.1%
CC(=O)/C(=N\Nc1ccccc1)Oc1ccc([N+](=O)[O-])cc1	-4.4	-3.4%	10.4%	9.28µM*	-3.1	10.4µM*
CCc1c(C(=O)NNC(=S)NCCc2ccccc2)csc1C	14.4	3.4%	3.6%	34.9%	11.8*	0.9%
CCCCC(=O)N1CCCC(c2nc3c(nnn3Cc3cc(C)ccc3C)c(=O)[nH]2)C1 (stereo not given)	-14.5	-4.0%	-9.7%	8.28µM*	-1.1	?
Cn1c(CCNC(=O)c2ccccc2)nc2cc(NC(=O)C3CCCCC3)ccc21	8.9	5.3%	5.3%	/	10.2	?
O=S(=O)(c1ccc2nc(COc3ccccc3)[nH]c2c1)N1CCOCC1	11.2	-1.6%	0.4%	-10.8%	-2.4	-16.4%
Cc1ccc(COc2ccccc2C(=S)N2CCCC2)cc1	19.6	-1.8%	/	19.6%[5.75 µM]	17.3*	9.2%
Cc1ccc(SCc2nc(N)nc(Nc3ccccc3C)n2)c(C)c1	47.3*	-9.8%	-48.6%	2.2%	17.2	?
CC(=O)N1CCc2cc(S(=O)(=O)NC(CC(C)C)C(=O)Nc3cc(C(=O)O)ccc3C)ccc21 (stereo not given)	-4.0	?	1.8%	1.5%	-2.5	0.294µM*
O=C(NC(=S)NCc1nc2ccccc2[nH]1)c1ccc(F)cc1	37.4	-0.7%	/	52.1%	28.1*	130.9%
O=C(c1ccc(Cl)c(S(=O)(=O)N2CCCCCC2)c1)N1CCN(c2ccccn2)CC1	-2.2	-7.2%	-8.6%	/	-1.7	?
CCn1ccnc1CN1CCCC(C(=O)c2cc(C)c(OC)c(C)c2)C1 (stereo not given)	13.9	-0.1%	0.1%	11.7µM*	-1.9	?
Nc1ccc2nc(CCCO)[nH]c2c1	-1.5	-2.7%	-1.5%	?	-1.0	28.4%
O=C1CCN(c2ccc([N+](=O)[O-])cc2F)CC1	21.6	0.1%	/	276.0%	2.9	56.7%
O=C(Nc1nccs1)c1ccc(Br)cc1	132.8*	13.8%	-21.3%	0.0%	27.0*	0.0%
C/C(=N/N=C1/NC(=O)CC(C(=O)Nc2ccccc2)S1)c1cccs1 (stereo not given)	-3.4	2.1%	-5.6%	10.4µM*	11.9	9.28µM*
SMILES	Shiga toxin inh	SARS PLP yeast	NS1 inh	Pf growth 48h	Cycloheximide cs	Pf growth 96h
O=C(c1cc(-c2ccc(Cl)cc2Cl)on1)N1CCN(C(=O)c2ccco2)CC1	62.1	-22.0%	-64.6%	68.4%	6.3	-11.4%
O=c1c2ccccc2nc(/C=C/c2ccc(O)cc2)n1-c1ccccc1O	19.3	-0.7%	6.0%	9.28µM*	17.1	?
Cc1ccc(C2CCN(C(=S)NC(C)(C)C)C2)cc1 (stereo not given)	76.4*	8.0%	/	39.7%	30.9*	?
COc1ccc(S(=O)(=O)N(C)CC(=O)NCCCn2ccnc2)cc1Cl	-13.6	3.3%	9.0%	4.7%	4.8	29.9%
COc1ccc(C2CC(c3ccccc3)=NN2S(=O)(=O)c2ccc(C)cc2)c(OC)c1 (stereo not given)	61.4	-8.8%	?	?	12.7	11.7µM*
COc1cccc(-c2nnc(SCC(=O)NC3CCS(=O)(=O)C3)n2C)c1 (stereo not given)	/	1.8%	/	-13.3%	/	-5.1%
Cc1[nH]n(-c2ccccc2)c(=O)c1C=NCC1CCCO1 (stereo not given)	49.2*	-1.3%	4.5%	20.8%	22.5*	-8.5%
CC(C)c1cc(CN2CCN(CCC#N)CC2)cc(C(C)C)c1O	-17.7	2.5%	2.6%	2.33µM*	-1.6	?
CC(=O)CCS(=O)(=O)c1ccc(Oc2ccc(S(=O)(=O)CCC(C)=O)cc2)cc1	23.2*	5.5%	-14.3%	-24.2%	17.5*	?
O=C(CSc1ccc2nnc(-c3ccccn3)n2n1)Nc1ccccc1F	8.2	8.5%	-4.0%	9.28µM*	7.8	-30.5%
COc1ccccc1/C=N/N(C(C)=O)c1nc(-c2ccc(F)cc2)cs1	41.2	-0.4%	-9.4%	67.6%	29.8*	72.4%
Oc1ccccc1CN(CCc1ccccc1)Cc1ccccc1	/	-16.8%	-76.8%	?	4.0	?
CN(CC(=O)NCc1ccccn1)S(=O)(=O)c1ccc(F)cc1	11.5	-0.9%	-3.2%	16.9%	0.5	14.7µM*
COC(=O)C1=C(c2ccc(OC(F)(F)F)cc2)C[C@@H]2CC[C@H]1N2C(=O)NCC1CC1	/	0.9%	/	?	/	?
COc1ccc(S(=O)(=O)NC(CC(C)C)C(=O)NC(C)c2cccs2)cc1 (stereo not given)	/	-0.6%	/	?	/	?
O=c1c2ccccc2nc(/C=C/c2ccccc2)n1-c1ccc(O)cc1	34.4	0.5%	-3.0%	12.2%[0.00184 µM]	-7.1	?
CCOc1ccc(CN(C(=O)c2ccccn2)c2ccc(OC)c(Cl)c2)cc1	64.4*	-2.8%	-2.1%	9.7%	31.3	3.2%
COC(=O)C1=C(c2ccccc2OCc2ccccc2)C[C@@H]2CC[C@H]1N2C(=O)NCc1ccc(C(F)(F)F)cc1	/	1.7%	/	13.1µM*	/	?
Cc1ccc(N(C(=O)Cn2nnc(-c3ccc(F)cc3)n2)C(C(=O)NC(C)(C)C)c2ccncc2)cc1 (stereo not given)	13.1	-0.4%	7.2%	4.65µM*	10.2	-4.3%
O=c1cc(N2CCCCC2)c(-c2ccccc2)nn1Cc1ccc(Cl)cc1Cl	7.8	-18.1%	-30.0%	2.08µM*	6.0	?
NS(=O)(=O)c1ccc(CNC(=O)c2cc(=O)c3ccccc3o2)cc1	7.4	8.8%	-1.3%	/	-12.3	20.8%
CCc1ccc(NC(=O)C(NS(=O)(=O)c2ccc3c(c2)CCN3C(C)=O)C(C)C)cc1 (stereo not given)	-1.0	2.1%	-2.1%	?	-0.8	?
Cc1ccc(SCc2nc(N)nc(Nc3ccccc3C)n2)cc1C	8.3	-24.4%	-12.2%	-0.2%	10.3	?
O=C(COC(=O)COc1ccccc1)Nc1ccc(S(=O)(=O)N2CCOCC2)cc1	-4.0	0.4%	/	-15.2%	1.2	-15.4%
CS(=O)(=O)NCCNc1ccc(C(F)(F)F)cc1[N+](=O)[O-]	-13.0	-0.9%	4.4%	13.9%	-1.0	3.0%
